Screening data as filed in PubChem.
This is a sample that favours compounds with a hit; in the whole collection about 0.38% have one here.
Rac1 mut GTP – modulators of GTP binding to human Rac1 activated mutant. hit rate 0.11% among 190,000. AID 764. percent activity (GTP binding), % at 10 µM. GST-Rac1 activated beads, fluorescent GTP binding, flow cytometry; actives lie on both sides; 100% means binding = to untreated wells;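 active = GTP binding at least 20 percentage points away from the 100% baseline, in either direction, so actives lie on both sides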
HRas wt GTP bind – human HRas wildtype GTP binding, change in either direction; AID 759; P01112; hit rate 0.14% among 190,000; GTP binding activity, % at 10 µM; GST-Ras wt beads, Bodipy-FL-GTP binding, flow cytometry; actives lie on both sides;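 active = GTP binding activity at least 20% away from the 100% baseline, either lowered as inhibitor or raised as activator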;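 note: 0% = unlabeled GTP competition control and 100% = no-compound control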
Target sequence (P01112 whole entry, looked up): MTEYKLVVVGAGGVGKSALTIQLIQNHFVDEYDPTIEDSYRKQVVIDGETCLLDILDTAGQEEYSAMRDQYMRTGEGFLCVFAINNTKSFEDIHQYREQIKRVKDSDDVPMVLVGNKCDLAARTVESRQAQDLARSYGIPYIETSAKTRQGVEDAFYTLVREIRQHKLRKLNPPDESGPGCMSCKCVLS
Cdc42 wt – changes GTP binding to wildtype human Cdc42 | AID 761 | P60953 | hit rate 0.2% among 190,000 | GST-Cdc42 beads, Bodipy-GTP binding, flow cytometry; actives lie on both sides | percent activity (GTP binding), % at 10 µM;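 active = percent activity GTP binding at least 20 points away from the 100% baseline, either down as inhibitor or up as activator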;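 note: median bead fluorescence of bound Bodipy-FL-GTP at 100 nM; 0% = excess unlabeled GTP control and 100% = no compound control; below 100% means less GTP binding so inhibitor and above means activator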
Target sequence (P60953 whole entry, looked up): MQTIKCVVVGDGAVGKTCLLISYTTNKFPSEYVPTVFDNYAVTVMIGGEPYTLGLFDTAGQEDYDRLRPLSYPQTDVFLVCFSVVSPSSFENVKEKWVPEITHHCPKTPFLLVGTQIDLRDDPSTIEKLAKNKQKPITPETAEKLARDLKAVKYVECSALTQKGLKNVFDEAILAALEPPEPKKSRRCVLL
Rac1 wt GTP bind – modulators of human Rac1 wildtype GTP binding. P63000. GST-Rac1 beads, fluorescent GTP binding, flow cytometry; actives lie on both sides; 0 = cold GTP competed, 100 = untreated. GTP binding activity (% of control), % at 10 µM. hit rate 0.27% among 190,000. AID 757;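 active = GTP binding activity at least 20 points away from the 100% control level, either lower or higher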
Rab2A wt mod – changes GTP binding to wildtype dog Rab2A, up or down; P61105; GST-Rab2 wt beads, Bodipy-GTP binding, flow cytometry; GTP binding activity, % at 10 µM; hit rate 0.19% among 190,000; AID 760;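 active = GTP binding activity at least 20 points away from 100%, either lowered or raised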;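 note: 0% = beads with excess unlabeled GTP and 100% = no-compound control corrected for plate trend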
Rab7 wt GTP bind – alters GTP binding to wildtype dog Rab7 | GST-Rab7 beads, fluorescent GTP binding, flow cytometry; actives lie on both sides; untreated = 100%, excess cold GTP = 0% | GTP binding activity (percent of control), % at 10 µM | hit rate 0.055% among 190,000 | AID 758;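 active = fluorescent GTP binding to Rab7 beads changed by at least 20 points from the 100% baseline, either direction, mostly lower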;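 note: median green fluorescence of bound Bodipy-FL-GTP per Rab7 bead population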
* hit, by the source's call; [ ] = another dose, or the depositor's remark.

SMILES	Rac1 mut GTP	HRas wt GTP bind	Cdc42 wt	Rac1 wt GTP bind	Rab2A wt mod	Rab7 wt GTP bind
COc1cccc(NC(=O)CSc2nc3c([nH]c4ccccc43)c(=O)n2C)c1	99	112	113	123*[activator]	116	115
C=CCn1c(O)c(N=NC(=O)c2ccccc2NS(=O)(=O)c2cccs2)c2ccccc21	88	88	94	92	85	88
O=S1(=O)N=C(N(CCO)/N=C/C=C/c2ccccc2)c2ccccc21	80	70*	79*	61*	72*	84
OC(CN1CCN(Cc2ccc3c(c2)OCO3)CC1)c1c[nH]c2ccccc12 (stereo not drawn)	105	107	116	122*[activator]	107	94
O=c1c2[nH]c3ccc(F)cc3c2ncn1C1CCCCC1	101	102	103	101	102	99
O=C(COc1ccccc1)N/N=C/c1ccc2c(c1)OCO2	87	88	89	91	86	93
CN1CCc2nc3ccc(Cl)cc3c(-c3ccccc3Cl)c2C1	95	93	79*	91	91	95
Cc1ccc(Sc2c(C)nn(C(=O)C3CC3)c2C)cc1	79*	84	82	78*	81	90
COc1cc2c(cc1NCc1ccccn1)oc1ccccc12	100	103	105	105	100	102
Cc1cc(C)cc(C(=O)N(NC(=O)Nc2ccc(Cl)cc2)C(C)(C)C)c1	99	95	101	99	97	74*
CCOc1cc(/C=N/NC(=O)c2cc(-c3cccnc3)nc3ccccc23)ccc1O	88	86	83	78*	83	99
CCCc1cc(NCC2CCCO2)n2c(nc3ccccc32)c1C#N (stereo not drawn)	98	97	95	96	97	94
Cc1cc(NC(=O)CSc2nc3ccccc3c(=O)n2C2CCCC2)no1	101	100	102	104	102	103
O=S(=O)(CC(CN1CCOCC1)N1CCOCC1)c1ccccc1 (stereo not drawn)	53*	58*	60*	56*	55*	23*
Cc1ccc(NC(=S)NNC(=O)c2c(Cl)c(C)nn2C)cc1	97	99	100	100	99	96
O=C(C#Cc1ccccc1)c1cccc([N+](=O)[O-])c1	71*	87	74*	84	83	91
Cc1ccc(NC(=O)CN2C(=O)S/C(=C\c3ccc(-c4cccc(C(=O)O)c4C)o3)C2=O)cc1C	82	89	79*	84	82	97
COc1ccc(CNC(=O)c2ccccc2C(=O)O)cc1	106	100	103	110	102	101
Cc1cc(/C=c2\sc3nc4ccccc4n3c2=O)c(C)n1-c1ccc(C(=O)O)cc1	76*	88	78*	81	85	94
CCOc1ccc(C(CC(=O)O)NC(=O)c2sc3ccccc3c2Cl)cc1 (stereo not drawn)	94	96	94	95	94	97
CN(C)/C=N/c1c(C#N)cnn1-c1nc2ccccc2s1	97	97	98	99	96	96
CCCCCCCC(=O)NNC(=O)Cc1ccccc1	95	95	97	93	96	94
O=C(CCn1c(=O)oc2ccccc21)N(Cc1ccccc1)c1ccccc1	95	97	96	99	99	104
COc1ccc(S(=O)(=O)Cc2ccc(C(=O)N3CCN(c4ccc(Cl)cc4)CC3)o2)cc1	101	104	102	108	105	102
CC1=NC(=O)C(N=Nc2ccccc2)N1c1ccccc1 (stereo not drawn)	98	98	97	100	95	99
SMILES	Rac1 mut GTP	HRas wt GTP bind	Cdc42 wt	Rac1 wt GTP bind	Rab2A wt mod	Rab7 wt GTP bind
O=c1[nH]c2sc3c(c2c2nncn12)CCCC3	88	78*	79*	76*	77*	85
COc1cc2ncnc(NCc3cccs3)c2cc1OC	94	98	95	91	98	109
O=C1Nc2ccc(Br)cc2C12NNc1ccccc1O2 (stereo not drawn)	89	82	79*	84	83	96
O=C(CCN1CCCC1Cc1ccccc1)c1ccc2c(c1)OCCO2 (stereo not drawn)	83	85	76*	84	84	90
COc1cc2[nH]c(=S)nc(NCCC(C)C)c2cc1OC	71*	64*	56*	52*	59*	85
COc1cc(/C=N/NC(=O)CCN2CCN(Cc3ccccc3)CC2)cc(OC)c1OC	101	100	99	100	101	97
COc1ccccc1-c1c(C)[nH]n2c(=O)c(Cc3ccccc3)c(C)nc12	95	95	100	98	96	94
Cc1cc(-c2nnc3n2N=C(c2ccc(-c4ccccc4)cc2)CS3)n[nH]1	81	78*	76*	75*	79*	87
Cc1c(CCC(=O)O)c(=O)oc2cc3occ(-c4ccc(F)cc4)c3cc12	83	83	80	68*	81	86
NC(=O)COC(=O)c1cccc2c1-c1ccccc1C2=O	85	81	78*	72*	78*	92
COc1ccc(C(=O)NC(C(=O)NCC2CCCO2)C(C)C)cc1 (stereo not drawn)	94	91	91	94	92	93
Oc1ccc(NC(=S)N=Nc2c(O)[nH]c3ccc(Br)cc23)cc1	90	80	79*	79*	79*	92
CCOc1ccc(-c2cc(N3C(=O)Nc4ccccc4N3O)n[nH]2)cc1	94	92	96	94	94	93
Cn1nc(C(=O)NCc2cccnc2)c2ccccc2c1=O	98	98	96	100	99	96
CCOc1ccc2c(c1)c(N=Nc1cccc(C(=O)O)c1)c(O)n2C	95	96	99	93	95	98
COCCn1c(Cc2ccccc2)nnc1SCC(=O)Nc1cc(C)on1	100	106	104	101	103	100
CCOC(=O)c1cc2c(N)c(C(=O)c3ccc(Br)cc3)sc2[nH]c1=O	79*	74*	71*	64*	71*	90
Cn1c(=O)c2c(nc(N/N=C/c3ccco3)n2C)n(C)c1=O	85	85	83	74*	83	90
Cc1ncc(CSc2nnnn2-c2ccccc2)c(N)n1	101	103	105	107	104	105
Cc1c(NS(=O)(=O)c2ccc3c(c2)Cc2ccccc2-3)c(=O)n(-c2ccccc2)n1C	76*	85	78*	80	81	90
c1ccc(-c2csc3ncnc(NCCCN4CCOCC4)c23)cc1	97	97	94	98	97	105
CCOc1ccc(Br)cc1-c1noc(-c2cccs2)n1	98	100	100	101	101	99
Cc1ccc(-n2c(SCC(=O)N3CC(=O)Nc4ccccc43)nc3ccccc3c2=O)cc1	100	102	102	105	103	100
